From PubChem BioAssay (NCI)
About 83,000 compounds went through this panel and 20% of them were active in at least one assay; those are over-represented in the sample as a whole.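 96-well plates, one dose, 48 hours. Percent growth reported; active if below 10.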 The source made the active and inactive calls.

Key:
Test in all cases: NCI-60 one-dose screen, 48 h (100 = growth as untreated, 0 = no growth, -100 = all killed)
Conditions in all cases: 10 µM unless noted
[1] = test system: T-47D breast
[2] = test system: BT-549 breast
[3] = test system: MDA-MB-435 melanoma
[4] = test system: SW-620 colon
[5] = test system: MCF7 breast
[6] = test system: HCT-116 colon
[7] = test system: HCC-2998 colon
[8] = test system: KM12 colon

Measured: growth

CCCCc1ccc2nc(NC(=O)OC)[nH]c2c1
inactive: [1] 76.8% | [2] 31.1% | [4] 14.4% | [5] 12.8%
active: [3] 0.507% | [6] 7.36% | [7] -43.3% | [8] -12.2%

O=C(OC1CCCC1)c1ccccc1Cl
inactive: [1] 96% | [2] 104% | [3] 105% | [4] 106% | [5] 96.2% | [6] 98.7% | [7] 103% | [8] 105%

CC(=O)Nc1ccc(/C=C2\SC(=S)N(/C=C(\C(C)=O)C(N)=O)C2=O)cc1
inactive: [1] 87.5% | [2] 92.3% | [3] 89.6% | [4] 96.9% | [5] 96.4% | [6] 92.2% | [7] 94.4% | [8] 101%

CCNCC(C)(C)O
inactive: [1] 104% | [2] 105% | [3] 106% | [4] 106% | [5] 97.1% | [6] 101% | [7] 109% | [8] 113%

C/C(O)=C(/C=N\C(=S)Nc1ccc(S(=O)(=O)Nc2nccs2)cc1)C(=O)Nc1ccccc1C
inactive: [1] 90.2% | [2] 99.2% | [3] 109% | [4] 95.6% | [5] 101% | [6] 94.7% | [7] 109% | [8] 96.8%

CCOC(=O)C(=O)CC(=O)c1ccccc1
inactive: [1] 105% | [2] 109% | [3] 106% | [4] 98.4% | [5] 96.7% | [6] 97.9% | [7] 101% | [8] 96.3%

Cc1ccc(C)c(CN(C)C)c1O
inactive: [1] 120% | [2] 99.2% | [3] 109% | [4] 97.1% | [5] 102% | [6] 112% | [7] 102% | [8] 97.4%

O=S(Cc1ccccc1)/C(=C/NC(=S)Nc1ccccc1)c1ccccc1 (configuration not stated)
inactive: [1] 90.2% | [2] 97.6% | [3] 104% | [4] 104% | [5] 102% | [6] 91.1% | [7] 102% | [8] 99%

S=CN1CCCCC1
inactive: [1] 103% | [2] 105% | [3] 103% | [4] 105% | [5] 96.3% | [6] 102% | [7] 103% | [8] 98.8%

CC(=O)Nc1ncc(S(=O)(=O)c2ccc([N+](=O)[O-])cc2)s1
inactive: [1] 91.4% | [2] 108% | [3] 111% | [4] 101% | [5] 105% | [6] 98.9% | [7] 128% | [8] 116%

Nc1ncnc2c1ncn2C1OC(CO)C2OC21 (configuration not stated)
inactive: [1] 84.7% | [2] 110% | [3] 111% | [4] 99.5% | [5] 93.6% | [6] 108% | [7] 105% | [8] 109%

CN(C(=S)S(=O)(=O)C12CC3CC(CC(C3)C1)C2)c1ccccc1
inactive: [1] 87.1% | [2] 123% | [3] 98.8% | [4] 69.7% | [5] 99.4% | [6] 93.5% | [7] 104% | [8] 109%

O=Cc1ccc(O)c(O)c1
inactive: [1] 83.2% | [2] 101% | [3] 102% | [4] 113% | [5] 96.5% | [6] 98.5% | [7] 93.3% | [8] 91.2%

CC(=O)NC(CCc1ccc(Cl)c(Cl)c1)c1cccc(O)c(=O)c1 (configuration not stated)
inactive: [1] 17.7% | [2] 19.3% | [3] 21.5% | [4] 23.8% | [5] 19.3% | [6] 15.9% | [7] 22.6% | [8] 18.1%

CC(C)N(CCCC#N)C(C)C
inactive: [1] 94.2% | [2] 112% | [3] 103% | [4] 99.2% | [5] 83.7% | [6] 98.8% | [7] 106% | [8] 105%

Nc1nc(Cl)cc(Cl)n1
inactive: [1] 82% | [2] 102% | [3] 111% | [4] 109% | [5] 90.3% | [6] 90.1% | [7] 114% | [8] 106%

CCCCOC(=O)c1ccccc1O
inactive: [1] 107% | [2] 109% | [3] 97.5% | [4] 101% | [5] 98% | [6] 109% | [7] 122% | [8] 106%

CCOC(=O)CSCCC#N
inactive: [1] 83.4% | [2] 87.2% | [3] 106% | [4] 100% | [5] 93.6% | [6] 95.2% | [7] 104% | [8] 105%

COc1ccc(/C=N/NC(=O)COCC(=O)N/N=C/c2ccc(OC)cc2)cc1
inactive: [1] 104% | [2] 118% | [3] 98.2% | [4] 108% | [5] 95.9% | [6] 111% | [7] 111% | [8] 107%

CC(C)(CC(=O)O)CC(=O)O
inactive: [1] 119% | [2] 98.6% | [3] 99.7% | [4] 103% | [5] 103% | [6] 103% | [7] 99.8% | [8] 100%

CCOC(=O)c1ccc(Nc2sc(C(=O)c3ccc(Br)cc3)c(N)c2C#N)cc1
active: [3] -61.9% | [5] 9%
inactive: [1] 28% | [2] 50.9% | [4] 25.6% | [6] 26.9% | [7] 66.1% | [8] 21.7%

Nc1ncnc(Nc2ccc(C(F)(F)F)cc2)n1
inactive: [1] 96.8% | [2] 98.2% | [3] 99.9% | [4] 109% | [5] 96.6% | [6] 95.3% | [7] 101% | [8] 105%

CC(=O)C1C(=O)C(=O)N(c2ccc(Cl)c(Cl)c2)C1=O (configuration not stated)
inactive: [1] 93.2% | [2] 97.5% | [3] 103% | [4] 108% | [5] 89.1% | [6] 91.3% | [7] 101% | [8] 103%

Cc1cc(=O)n(Nc2ccccc2)c(O)c1C#N
inactive: [1] 92% | [2] 107% | [3] 108% | [4] 98.6% | [5] 98.4% | [6] 101% | [7] 112% | [8] 92.9%

CCCCCCCCCCCCCCCCOc1ccccc1NC(=O)CC(C)=O
inactive: [1] 111% | [2] 90.9% | [3] 102% | [4] 110% | [5] 91.9% | [6] 97.5% | [7] 104% | [8] 94.5%

COC(c1ccc2c(c1)OCO2)C(C)Br (configuration not stated)
inactive: [1] 71.8% | [2] 104% | [3] 90% | [4] 94.9% | [5] 110% | [6] 88.5% | [7] 105% | [8] 93.5%

CN1CCCN(C(c2ccccc2)c2ccc(Cl)cc2)CC1 (configuration not stated)
inactive: [1] 87.1% | [2] 94.5% | [3] 89.6% | [4] 85.9% | [5] 80.6% | [6] 96.9% | [7] 98.9% | [8] 101%

Nc1ccc2ccccc2c1-c1c(N)ccc2ccccc12
active: [3] -4.5%
inactive: [1] 32.2% | [2] 61.5% | [4] 24.3% | [5] 19.6% | [6] 24.9% | [7] 66.3% | [8] 25.7%

Cc1cc(Nc2ccc3c(c2)OCO3)c2cc3c(cc2n1)OCO3
active: [3] -68.2% | [5] 7.08% | [8] 9.98%
inactive: [1] 44.6% | [2] 69.8% | [4] 10.3% | [6] 23% | [7] 45.7%

CC(CO)(CO)C(=O)O
inactive: [1] 95.5% | [2] 109% | [3] 105% | [4] 104% | [5] 101% | [6] 102% | [7] 94.6% | [8] 106%

O=S(=O)(O)c1cccc2cccnc12
inactive: [1] 106% | [2] 121% | [3] 105% | [4] 94.6% | [5] 106% | [6] 100% | [7] 103% | [8] 105%

Cn1c2ccccc2c2nnc(NCCCCO)nc21
inactive: [1] 76.5% | [2] 101% | [3] 110% | [4] 93% | [5] 59.2% | [6] 90.1% | [7] 98% | [8] 94.8%

ClCC(Cl)C1CCC(Cl)C(Cl)C1 (configuration not stated)
inactive: [1] 100% | [2] 103% | [3] 107% | [4] 105% | [5] 87.1% | [6] 95.6% | [7] 101% | [8] 105%

CCOC(=O)C1(N)CCCCC1
inactive: [1] 93.4% | [2] 113% | [3] 99.2% | [4] 103% | [5] 97.1% | [6] 96% | [7] 101% | [8] 107%

CN(C)Cc1ccccn1
inactive: [1] 102% | [2] 101% | [3] 103% | [4] 103% | [5] 97% | [6] 99.8% | [7] 119% | [8] 111%

OCC1OC(n2ccc3c2ncn2ncnc32)C(O)C1O (configuration not stated)
inactive: [1] 10.9% | [2] 23.3% | [3] 62.1% | [4] 26.2% | [6] 20.5% | [7] 29.1% | [8] 27.6%
active: [5] 9.97%

COC(=O)C1=C(C)C(=O)CC1
inactive: [1] 127% | [2] 114% | [3] 121% | [4] 106% | [5] 97.4% | [6] 103% | [7] 116% | [8] 121%

O=Cc1ccc(F)cc1
inactive: [1] 94.6% | [2] 100% | [3] 97.9% | [4] 92.8% | [5] 92.6% | [6] 101% | [7] 104% | [8] 109%

OC1Cc2ccccc2C1
inactive: [1] 102% | [2] 97.4% | [3] 102% | [4] 96.7% | [5] 86.2% | [6] 97.9% | [7] 94.8% | [8] 98.5%

CC(C)(C)[Si](C)(C)OCC1OC(n2cnc3c(N)ncnc32)CC1OS(C)(=O)=O (configuration not stated)
inactive: [1] 97.8% | [2] 107% | [3] 112% | [4] 98.1% | [5] 105% | [6] 102% | [7] 103% | [8] 95.7%

Cc1cc(Cl)cc(Cc2cc(Cl)cc(C)c2O)c1O
active: [2] 1.21% | [3] -10.5% | [6] 8.46% | [8] -5.92%
inactive: [1] 14% | [4] 14% | [5] 22.4% | [7] 13.1%

COc1ccc(NNS(=O)(=O)O)cc1
inactive: [1] 88.6% | [2] 102% | [3] 102% | [4] 100% | [5] 92.9% | [6] 100% | [7] 110% | [8] 105%

CCCCNC(=O)c1ccc(OCC)cc1
inactive: [1] 96.1% | [2] 99.9% | [3] 103% | [4] 97.9% | [5] 88.6% | [6] 90.5% | [7] 104% | [8] 106%

COc1cc2c(c(OC)c1OC)-c1ccc(SC)c(=O)cc1[C@@H](NC1OC(CO)C(O)C(O)C1O)CC2 (some centres not stated)
inactive: [1] 52.5% | [2] 14.9% | [4] 18.8% | [5] 13.9%
active: [3] -39.6% | [6] 9.89% | [7] -4.3% | [8] -3.89%

CSCC[C@@H]1C(=O)N(C)[C@H](C(C)(C)C)N1C(=O)c1ccccc1
inactive: [1] 104% | [2] 107% | [3] 106% | [4] 102% | [5] 101% | [6] 101% | [7] 105% | [8] 101%

COC1C(=O)CCC2(CO2)C1(O)C1(C)OC1CCC(C)C (configuration not stated)
inactive: [1] 81.2% | [2] 77.4% | [3] 63.8% | [4] 60.5% | [5] 69.1% | [6] 52.5% | [7] 76.4% | [8] 74%

Cc1ccc(C)c(CCO)c1
inactive: [1] 103% | [2] 94.3% | [3] 107% | [4] 98.3% | [5] 112% | [6] 107% | [7] 103% | [8] 101%

C1Cc2onc(-c3noc4c3CCC4)c2C1
inactive: [1] 108% | [2] 114% | [3] 113% | [4] 123% | [5] 99.2% | [6] 108% | [7] 115% | [8] 106%

Clc1cccc(Cl)c1C1CSc2ccccc2N=C1c1ccccc1 (configuration not stated)
inactive: [1] 65.4% | [2] 42% | [3] 15.4% | [6] 19.3% | [7] 95.4% | [8] 44.1%
active: [4] 3.48% | [5] 9.8%
